Bioassay records: PubChem BioAssay, several laboratories
An excerpt weighted towards active compounds, which were near 1% of everything screened.
Mtb hypoxia rep: PubChem AID 1159583; M. tuberculosis hypoxia-regulated fluorescent reporter, fluorescence; fluorescence inhibition, % (no concentration beside the values); actives 0.1% (n = 300,000); in the data active = fluorescence inhibition mostly above about 23%, no sharp cut-off; inactive = mostly below about 17%
PriA SSB inh: inhibitors of Klebsiella pneumoniae PriA binding to SSB C-terminal tail, primary screen, biochemical, AlphaScreen. PriA–SSB C-terminal tail interaction (Klebsiella pneumoniae). AlphaScreen SSBct-PriA binding, biotinylated peptide. inhibition, % at 33 µM. actives 0.6% (n = 430,000); in the data active = inhibition mostly above about 37%, no sharp cut-off; inactive = mostly below about 20%
Mtb BioA inh: M. tuberculosis BioA enzyme inhibitors, primary screen, biochemical, plate reader, single point, HTS. purified M. tuberculosis BioA enzyme. actives 0.096% (n = 360,000). inhibition, % at 9.99 µM. AID 602481, 2012. 7,8-diaminopelargonic acid synthase BioA (Mycobacterium tuberculosis); in the data active = inhibition above about 40%
TcdB GH inh: TcdB glycohydrolase inhibitors, primary screen, biochemical, single point, plate reader | TcdB glycohydrolase enzymatic assay | inhibition, % at 9.99 µM | actives 0.24% (n = 350,000); in the data active = inhibition above about 10%
Target sequence (P18177 whole entry, looked up): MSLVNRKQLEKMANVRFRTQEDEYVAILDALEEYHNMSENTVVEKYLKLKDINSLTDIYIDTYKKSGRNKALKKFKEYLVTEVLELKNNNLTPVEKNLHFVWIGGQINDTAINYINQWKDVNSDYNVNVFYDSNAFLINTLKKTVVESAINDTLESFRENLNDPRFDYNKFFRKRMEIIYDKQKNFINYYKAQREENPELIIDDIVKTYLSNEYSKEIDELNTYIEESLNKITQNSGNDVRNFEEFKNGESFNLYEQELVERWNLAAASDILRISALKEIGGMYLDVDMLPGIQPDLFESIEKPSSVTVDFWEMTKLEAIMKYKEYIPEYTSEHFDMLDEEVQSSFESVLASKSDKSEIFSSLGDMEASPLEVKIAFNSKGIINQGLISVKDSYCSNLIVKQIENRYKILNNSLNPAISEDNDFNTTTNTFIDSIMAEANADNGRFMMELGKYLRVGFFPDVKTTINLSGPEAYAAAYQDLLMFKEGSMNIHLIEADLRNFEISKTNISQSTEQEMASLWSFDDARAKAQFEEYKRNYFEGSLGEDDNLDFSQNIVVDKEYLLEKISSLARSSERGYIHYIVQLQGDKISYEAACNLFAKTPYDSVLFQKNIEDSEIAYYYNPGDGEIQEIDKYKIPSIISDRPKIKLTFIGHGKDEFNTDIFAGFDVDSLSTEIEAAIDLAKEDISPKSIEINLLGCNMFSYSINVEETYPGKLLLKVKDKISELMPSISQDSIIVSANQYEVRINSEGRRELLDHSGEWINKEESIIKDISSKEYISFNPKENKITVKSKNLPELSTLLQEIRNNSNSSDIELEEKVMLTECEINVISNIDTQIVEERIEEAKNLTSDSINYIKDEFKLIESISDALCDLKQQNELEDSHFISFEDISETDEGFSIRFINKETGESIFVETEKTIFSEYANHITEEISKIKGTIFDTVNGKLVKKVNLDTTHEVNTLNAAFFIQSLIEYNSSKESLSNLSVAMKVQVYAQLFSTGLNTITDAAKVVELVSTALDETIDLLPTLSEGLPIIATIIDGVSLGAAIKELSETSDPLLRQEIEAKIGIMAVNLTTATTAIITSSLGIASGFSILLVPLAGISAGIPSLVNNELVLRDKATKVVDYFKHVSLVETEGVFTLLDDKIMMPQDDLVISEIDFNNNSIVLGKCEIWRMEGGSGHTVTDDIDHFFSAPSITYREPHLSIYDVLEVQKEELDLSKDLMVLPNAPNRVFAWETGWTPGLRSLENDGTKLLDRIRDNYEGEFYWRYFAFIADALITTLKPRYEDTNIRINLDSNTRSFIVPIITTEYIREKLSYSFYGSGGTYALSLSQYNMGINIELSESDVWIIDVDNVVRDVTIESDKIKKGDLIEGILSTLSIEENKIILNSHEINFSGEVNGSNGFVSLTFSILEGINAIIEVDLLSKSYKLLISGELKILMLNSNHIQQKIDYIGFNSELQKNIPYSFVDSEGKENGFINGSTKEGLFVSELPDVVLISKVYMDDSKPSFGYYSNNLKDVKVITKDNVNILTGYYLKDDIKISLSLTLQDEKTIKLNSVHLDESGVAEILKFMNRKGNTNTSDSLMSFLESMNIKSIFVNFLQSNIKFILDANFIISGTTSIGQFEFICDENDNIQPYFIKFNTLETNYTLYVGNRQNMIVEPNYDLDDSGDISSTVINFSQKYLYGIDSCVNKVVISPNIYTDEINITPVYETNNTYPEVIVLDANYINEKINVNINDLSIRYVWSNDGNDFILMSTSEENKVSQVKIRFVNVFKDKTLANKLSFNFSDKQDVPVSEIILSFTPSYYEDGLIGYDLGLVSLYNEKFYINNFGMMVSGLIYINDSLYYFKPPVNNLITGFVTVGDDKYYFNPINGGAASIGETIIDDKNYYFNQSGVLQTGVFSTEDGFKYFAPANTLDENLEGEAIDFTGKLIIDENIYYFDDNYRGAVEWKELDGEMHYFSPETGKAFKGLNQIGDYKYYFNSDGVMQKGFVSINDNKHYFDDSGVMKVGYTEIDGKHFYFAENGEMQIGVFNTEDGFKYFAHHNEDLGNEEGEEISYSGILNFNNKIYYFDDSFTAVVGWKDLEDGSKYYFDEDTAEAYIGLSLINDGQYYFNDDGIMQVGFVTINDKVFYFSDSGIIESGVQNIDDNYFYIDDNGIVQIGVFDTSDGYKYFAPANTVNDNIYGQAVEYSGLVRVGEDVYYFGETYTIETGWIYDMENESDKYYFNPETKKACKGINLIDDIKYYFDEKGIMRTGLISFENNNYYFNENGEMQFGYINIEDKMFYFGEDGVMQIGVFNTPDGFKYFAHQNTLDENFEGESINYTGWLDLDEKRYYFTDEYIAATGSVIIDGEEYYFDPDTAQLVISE
PrP UTR inh: inhibition of PrP 5' UTR reporter expression. AID 488862, 2010. inhibition, % (no concentration beside the values). cell-based PrP 5' UTR mRNA reporter, plate reader. actives 0.35% (n = 340,000); in the data active = inhibition above about 52%
FadD28 FP inh: inhibitors of FadD28 bisubstrate probe binding, primary screen, biochemical, fluorescence polarization, single point; Mycobacterium tuberculosis FadD28 fatty-acid-AMP ligase; inhibition, % at 12.5 µM; actives 0.22% (n = 360,000); in the data active = inhibition above about 8.5%, passing the limit was not always enough
A number is an active result; ! = repeats disagree.

Nc1ccc(-c2cc3ccccc3oc2=O)cc1 was read as Mtb hypoxia rep inactive, PriA SSB inh inactive, Mtb BioA inh inactive, TcdB GH inh inactive, PrP UTR inh 85 and FadD28 FP inh inactive.
`O=C(O)c1ccc(N/N=C/c2cn(Cc3ccc(F)cc3)c3ccccc23)cc1` gave PriA SSB inh inactive, Mtb BioA inh inactive, TcdB GH inh inactive, PrP UTR inh inactive and FadD28 FP inh 18.1.
Screening COc1ccc(C=Nc2c(-c3ccc(OC)cc3)nc3n2CCS3)cc1 returned Mtb hypoxia rep inactive and PriA SSB inh 55.9.
CN(C)CCCN(CCCNC(=O)/C=N/O)Cc1ccccc1 was read as TcdB GH inh inactive, PrP UTR inh inactive and FadD28 FP inh inactive.
`C[C@@H]1CN([C@H](C)CO)C(=O)c2cccc(NC(=O)Nc3ccccc3)c2O[C@@H]1CN(C)S(C)(=O)=O` gave Mtb BioA inh inactive and TcdB GH inh inactive.
`Cc1nn(Cc2ccc(F)cc2)c(Cl)c1/C=N/NC(=O)c1cccnc1` gave Mtb BioA inh 97.6, TcdB GH inh inactive, PrP UTR inh inactive and FadD28 FP inh inactive.
For COCCN=c1scc(-c2ccccc2)n1N=Cc1c[nH]c2ccccc12 the results were Mtb hypoxia rep inactive and PriA SSB inh 51.3.
`Nc1ccc(N=Nc2ccccc2)c(N)n1` gave Mtb hypoxia rep inactive, PriA SSB inh 56.0, Mtb BioA inh inactive, TcdB GH inh inactive, PrP UTR inh inactive and FadD28 FP inh inactive.
CCOc1ccc2c(C)nc(NC3=NC(C)(C)C=C(C)N3)nc2c1 was read as PriA SSB inh inactive, Mtb BioA inh inactive, TcdB GH inh 10.6, PrP UTR inh inactive and FadD28 FP inh inactive.
COc1ccc(N2CCN(C(=O)CNC(=O)c3cccs3)CC2)cc1 was read as Mtb hypoxia rep inactive, PriA SSB inh inactive, Mtb BioA inh inactive, TcdB GH inh inactive, PrP UTR inh inactive and FadD28 FP inh inactive.
CCOC(=O)C1CCCN(C(=O)c2cc(Nc3ccc(OC)cc3)nc3ccccc23)C1 (stereo unspecified) was read as Mtb hypoxia rep inactive, PriA SSB inh inactive, Mtb BioA inh inactive, PrP UTR inh inactive and FadD28 FP inh 21.6.
Screening CC(=O)Nc1ccc2c(c1)C(=O)N(C)[C@H]1CC[C@H](CC(=O)NCC3CC3)O[C@H]1CO2 returned Mtb BioA inh inactive and TcdB GH inh inactive.
Screening CC1CCCC/C1=N\Nc1ccc(S(N)(=O)=O)cc1[N+](=O)[O-] (stereo unspecified) returned Mtb BioA inh inactive, PrP UTR inh inactive and FadD28 FP inh inactive.
For COc1ccc(Nc2ccc([N+](=O)[O-])cc2[N+](=O)[O-])cc1 the results were Mtb hypoxia rep inactive, PriA SSB inh 43, Mtb BioA inh inactive, PrP UTR inh inactive and FadD28 FP inh inactive.
Screening C=CCSC1=C(C#N)C2(CCCCC2)C(C#N)C(=O)N1 (stereo unspecified) returned Mtb hypoxia rep inactive, PriA SSB inh inactive, Mtb BioA inh inactive, PrP UTR inh inactive and FadD28 FP inh inactive.
Screening Cc1noc(NS(=O)(=O)c2ccc(NC(=O)/C=C/c3ccc(Br)cc3)cc2)c1C returned Mtb hypoxia rep inactive, PriA SSB inh inactive, Mtb BioA inh inactive, TcdB GH inh inactive, PrP UTR inh inactive and FadD28 FP inh 9.7.
Screening O=[N+]([O-])c1c(C(Cl)Cl)nn(-c2ccccc2)c1N1CCCC1 returned Mtb hypoxia rep inactive, PriA SSB inh 50.4, Mtb BioA inh inactive, TcdB GH inh inactive, PrP UTR inh inactive and FadD28 FP inh inactive.
CCCOc1ccc(OCCSc2nnc(N)s2)cc1 was read as PriA SSB inh inactive, Mtb BioA inh inactive, PrP UTR inh inactive and FadD28 FP inh inactive.
Screening O=S(=O)(c1ccc(Cl)s1)N1C2CCC1COC2 returned PriA SSB inh inactive.
Screening O=S(=O)(Nc1ccc(-c2ccc3nncn3n2)cc1)c1ccccc1F returned Mtb hypoxia rep inactive, PriA SSB inh inactive, Mtb BioA inh inactive, TcdB GH inh inactive, PrP UTR inh inactive and FadD28 FP inh inactive.
COc1ccc(NC(=O)c2csc(Nc3ccc(OC(F)F)cc3)n2)cc1OC was read as PriA SSB inh active.
O=C(NCCc1csc(-c2ccc(C(F)(F)F)cc2)n1)C(=O)Nc1cccc(F)c1 was read as PriA SSB inh inactive.
`CC=Cc1ccc2n(c1=O)C[C@H]1[C@H](CO)[C@@H](C(=O)NCCc3cn(C)cn3)[C@@H]2N1C(=O)CC1CC1` (mixture of isomers) gave TcdB GH inh inactive.
Screening CN1CCN(S(=O)(=O)c2ccc(C(=O)NC3CCCCC3)cc2)CC1 returned PriA SSB inh inactive, Mtb BioA inh inactive, TcdB GH inh inactive, PrP UTR inh inactive and FadD28 FP inh inactive.
For C[C@H](CO)N1C[C@H](C)[C@@H](CN(C)S(=O)(=O)c2ccc(Cl)cc2)Oc2c(NC(=O)NC3CCCCC3)cccc2C1=O the results were Mtb BioA inh inactive and TcdB GH inh inactive.
For O=C1Nc2ccccc2C1=Nc1ccccc1-c1ccccc1 the results were PriA SSB inh inactive, TcdB GH inh 10.0, PrP UTR inh inactive and FadD28 FP inh inactive.
CCOc1cc2[nH]c(=O)n(Cc3ccc(C(=O)NCCOC)cc3)c(=O)c2cc1OCC was read as Mtb hypoxia rep inactive, PriA SSB inh 104.2, Mtb BioA inh inactive, TcdB GH inh inactive, PrP UTR inh inactive and FadD28 FP inh inactive.
Screening CN1c2ccc(-c3cccc(C#N)c3)cc2[C@@H]2[C@@H](CCN2C(=O)CC2CC2)[C@H]1CO returned Mtb BioA inh inactive.
CN1c2ccc(-c3cccc(F)c3)cc2[C@H]2[C@H](CCN2C(=O)c2cccc(F)c2)[C@@H]1CO was read as TcdB GH inh inactive.
Screening CCN(CC)S(=O)(=O)c1ccc(C(=O)Nc2nnc(Cc3cccs3)o2)cc1 returned PriA SSB inh inactive.
`O=C(Nc1nc(-c2ccccn2)cs1)c1ccc(F)c(S(=O)(=O)N2CCOCC2)c1` gave Mtb hypoxia rep inactive, PriA SSB inh 45.4, Mtb BioA inh inactive, TcdB GH inh inactive, PrP UTR inh inactive and FadD28 FP inh inactive.
For Nc1[nH]n(-c2ccccc2)c(=O)c1N=Nc1ccccc1 the results were Mtb hypoxia rep inactive, PriA SSB inh 75, Mtb BioA inh inactive, TcdB GH inh inactive, PrP UTR inh inactive and FadD28 FP inh inactive.
`N#CC1=C(N)N(c2ccccc2C#N)C2=C(C(=O)CCC2)C1c1ccsc1` (stereo unspecified) gave Mtb hypoxia rep inactive, PriA SSB inh inactive, Mtb BioA inh inactive, PrP UTR inh inactive and FadD28 FP inh inactive.
Screening O=C(CSC1=Nc2cccnc2Nc2ccccc21)N1CCN(c2ccccc2)CC1 returned PriA SSB inh 38.
Fc1ccc2[nH]c3c(N4CCc5ccccc5C4)ncnc3c2c1 was read as PriA SSB inh inactive, Mtb BioA inh inactive, TcdB GH inh inactive and FadD28 FP inh inactive.
Screening CCCCN(CCCC)S(=O)(=O)c1ccc(C(=O)Nc2nnc(CSC)o2)cc1 returned PriA SSB inh inactive, Mtb BioA inh inactive, PrP UTR inh inactive and FadD28 FP inh inactive.
Screening CN1c2ccc(-c3ccccc3)cc2[C@@H]2[C@@H](CCN2C(=O)c2ccc3c(c2)OCO3)[C@H]1CO returned TcdB GH inh inactive.
For COc1ccc(CNC(=O)Cc2cn(C)c3ccccc23)c(OC)c1 the results were Mtb hypoxia rep inactive, PriA SSB inh inactive, Mtb BioA inh inactive, TcdB GH inh 27.5, PrP UTR inh inactive and FadD28 FP inh inactive.
Screening CCS(=O)(=O)Nc1ccc2c(c1)C(=O)N(C)[C@H]1CC[C@@H](CC(=O)NC3CCCCC3)O[C@@H]1CO2 returned Mtb BioA inh inactive and TcdB GH inh inactive.
